From PubChem BioAssay (EPA / NIEHS)
Results filed as inconclusive are left out. Calls of active or inactive are those of the source. The calls were made as follows, unless noted: active = hit-call score of the fitted dose curve at least 0.9, where 1 is the maximum; inconclusive = response in the unintended direction; inactive = score below 0.9.

Columns and labels:
[1] = TOX21_PR_BLA_Followup_Agonist_viability: Viability Assessment in the Tox21 HEK293 Progesterone Receptor (PR) Agonism Beta-lactamase Follow-Up Assay (AID 2283935);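 also: cells exposed to compound for 16 hr at 37 °C; signal loss means lower viability so actives are cytotoxic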
Procedure, shortened: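 HEK293T PR-UAS-bla, 3,000 cells/well, 2% CS-FBS; 6 hr pre-incubation; cpd in DMSO, 16 hr 37C; LiveBLAzer 2 hr RT, then CellTiter-Glo 30 min RT, luminescence. Decrease = lost viability.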

[2] = TOX21_PR_BLA_Followup_Antagonist_viability: Viability Assessment in the Tox21 HEK293 Progesterone Receptor (PR) Antagonism Beta-lactamase Follow-Up Assay (AID 2283936);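 also: hits lower the luminescence signal meaning cytotoxicity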
Procedure, shortened: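 PR-UAS-bla HEK293T cells (3,000/well, 2% charcoal-stripped FBS) given compound plus R5020 agonist, 16 h at 37C. CellTiter-Glo added after bla read, 30 min at room temperature; luminescence loss indicates cytotoxicity.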

PGR (gene 5241) [3] = target: PGR (gene 5241) (UniProt P06401); assay: TOX21_PR_LUC_Followup_Antagonist: Tox21 HEK293 Progesterone Receptor (PR) Antagonism Luciferase Follow-Up Assay (AID 2283938);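 also: curve fitted upward as signal gain over DMSO baseline despite antagonist label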
Chain of PGR (gene 5241) (P06401 whole entry, looked up): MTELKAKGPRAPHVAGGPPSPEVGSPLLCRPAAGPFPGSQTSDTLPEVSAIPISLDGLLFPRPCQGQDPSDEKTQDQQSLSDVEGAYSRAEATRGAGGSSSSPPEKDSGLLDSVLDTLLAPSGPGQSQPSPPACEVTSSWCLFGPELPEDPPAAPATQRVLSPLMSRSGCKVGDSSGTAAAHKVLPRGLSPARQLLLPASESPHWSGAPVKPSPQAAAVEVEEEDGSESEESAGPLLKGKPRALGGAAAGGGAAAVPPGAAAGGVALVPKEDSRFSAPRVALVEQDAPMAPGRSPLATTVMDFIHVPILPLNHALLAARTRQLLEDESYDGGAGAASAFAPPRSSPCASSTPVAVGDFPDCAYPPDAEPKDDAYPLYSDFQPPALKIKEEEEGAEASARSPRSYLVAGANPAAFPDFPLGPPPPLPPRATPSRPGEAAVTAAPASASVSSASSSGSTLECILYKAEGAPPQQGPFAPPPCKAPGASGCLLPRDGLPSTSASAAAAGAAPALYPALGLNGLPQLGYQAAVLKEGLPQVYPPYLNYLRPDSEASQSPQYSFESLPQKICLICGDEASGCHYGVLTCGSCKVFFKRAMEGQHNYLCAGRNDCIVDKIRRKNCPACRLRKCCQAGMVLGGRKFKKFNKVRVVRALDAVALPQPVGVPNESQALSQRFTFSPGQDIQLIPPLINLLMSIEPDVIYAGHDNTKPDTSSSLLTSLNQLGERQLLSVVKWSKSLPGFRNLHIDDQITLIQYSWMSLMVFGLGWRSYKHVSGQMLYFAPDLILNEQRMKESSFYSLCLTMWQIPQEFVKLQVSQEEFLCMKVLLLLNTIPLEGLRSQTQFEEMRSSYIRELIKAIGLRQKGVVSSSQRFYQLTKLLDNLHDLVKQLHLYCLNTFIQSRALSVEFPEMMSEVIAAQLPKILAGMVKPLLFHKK
Procedure, shortened: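 HEK293-PR-A-luc cells, 3,000/well, preincubated 5 h at 37C before compound addition in DMSO; 16 h compound exposure at 37C. ONE-Glo luciferase luminescence read after 30 min at room temperature, fitted relative to DMSO baseline.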

[4] = TOX21_PR_LUC_Followup_Antagonist_viability: Viability Assessment in the Tox21 HEK293 Progesterone Receptor (PR) Antagonism Luciferase Follow-Up Assay (AID 2283940)
Procedure, shortened: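 Multiplexed viability counter-screen: after 5 days in charcoal-stripped-FBS medium, HEK293-PR-A-luc cells are plated, pinned with DMSO-dissolved compounds for 16 h at 37C, and ATP content is quantified luminescently via CellTiter-Glo.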

[5] = TOX21_PR_LUC_Followup_Agonist_viability: Viability Assessment in the Tox21 HEK293 Progesterone Receptor (PR) Agonism Luciferase Follow-Up Assay (AID 2283941);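 also: loss of signal means cytotoxicity so actives lower viability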
Procedure, shortened: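 Cells were kept 5 days in charcoal-stripped serum medium before plating HEK293-PR-A-luc at 3,000 cells/well. After 5 h they received DMSO-dissolved compound and incubated 16 h at 37C. Viability was taken from CellTiter-Glo ATP luminescence.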

PGR (gene 5241) [6] = target: PGR (gene 5241) (UniProt P06401); assay: TOX21_PR_BLA_Followup_Agonist_ratio: Tox21 HEK293 Progesterone Receptor (PR) Agonism Beta-lactamase Follow-Up Assay, Ratio (AID 2283933)
Procedure, shortened: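 HEK293T PR-UAS-bla, 2% CS-FBS; 6 hr preincubation, cpd/DMSO pinned, 16 hr 37C/5% CO2; LiveBLAzer B/G 2 hr RT; FRET ch2/ch1 ratio, agonist direction vs DMSO. Viability by CellTiter-Glo in same wells.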

PGR (gene 5241) [7] = target: PGR (gene 5241) (UniProt P06401); assay: TOX21_PR_LUC_Followup_Agonist: Tox21 HEK293 Progesterone Receptor (PR) Agonism Luciferase Follow-Up Assay (AID 2283937; active = hit-call score of the fitted dose curve at least 0.9, where 1 is the maximum; inactive = score below 0.9)
Procedure, shortened: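 Cells: HEK293-PR-A-luc, 3,000/well, 10% charcoal-stripped FBS assay medium. Compound added after 5 h; 16 h, 37C, 0% CO2. ONE-Glo luciferase, luminescence. Positive fit vs DMSO.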

[8] = CEETOX_H295R_CORTIC_noMTC: CeeTox H295R High-throughput Steroidogenesis Assay for Corticosterone (CORTIC), maximum tolerated concentration (MTC) filtered results only (AID 2283917; active = hit-call score of the fitted dose curve at least 0.9, where 1 is the maximum; inactive = score below 0.9); conditions: actives raise or lower the signal
Procedure, shortened: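 H295R adrenal cells pre-stimulated 48 h with 10 uM forskolin, then exposed 48 h to chemical in 0.1% DMSO; corticosterone in medium quantified by HPLC-MS/MS, fitted bidirectionally versus DMSO without MTT-based concentration filtering.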

[9] = CEETOX_H295R_DOC_noMTC: CeeTox H295R High-throughput Steroidogenesis Assay for DOC, maximum tolerated concentration (MTC) filtered results only (AID 2283918; active = hit-call score of the fitted dose curve at least 0.9, where 1 is the maximum; inactive = score below 0.9); conditions: actives raise or lower the signal
Procedure, shortened: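 H295R cells prestimulated 48 h with 10 uM forskolin, then exposed 48 h to chemical in 0.1% DMSO. 11-Deoxycorticosterone in medium measured by MTBE extraction and HPLC-MS/MS; bidirectional fit vs DMSO, no MTC filter.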

[10] = CEETOX_H295R_ESTRADIOL_noMTC: CeeTox H295R High-throughput Steroidogenesis Assay for Estradiol, maximum tolerated concentration (MTC) filtered results only (AID 2283919; active = hit-call score of the fitted dose curve at least 0.9, where 1 is the maximum; inactive = score below 0.9); conditions: actives raise or lower the signal
Procedure, shortened: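 H295R human adrenal cells pre-stimulated 48 h with 10 uM forskolin, then exposed 48 h to chemical (0.1% DMSO final). Estradiol in medium measured by HPLC-MS/MS after MTBE extraction and dansyl derivatization; bidirectional fit versus DMSO, concentrations not MTT-filtered.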

[11] = CEETOX_H295R_PROG_noMTC: CeeTox H295R High-throughput Steroidogenesis Assay for Progesterone (PROG), maximum tolerated concentration (MTC) filtered results only (AID 2283920; active = hit-call score of the fitted dose curve at least 0.9, where 1 is the maximum; inactive = score below 0.9); conditions: actives raise or lower the signal
Procedure, shortened: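 H295R cells, prestimulated 48 h with 10 uM forskolin, exposed 48 h to chemical in 0.1% DMSO. Medium progesterone quantified by MTBE extraction and HPLC-MS/MS; bidirectional fit versus DMSO, concentrations not MTT-filtered.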

[12] = CEETOX_H295R_ESTRONE_noMTC: CeeTox H295R High-throughput Steroidogenesis Assay for Estrone, maximum tolerated concentration (MTC) filtered results only (AID 2283921; active = hit-call score of the fitted dose curve at least 0.9, where 1 is the maximum; inactive = score below 0.9); conditions: actives raise or lower the signal
Procedure, shortened: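 H295R cells prestimulated 48 h with 10 uM forskolin, then exposed 48 h to chemical in 0.1% DMSO; medium estrone measured by HPLC-MS/MS after MTBE extraction and dansyl derivatization, fitted bidirectionally versus DMSO without MTT-based MTC filtering.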

[13] = CEETOX_H295R_TESTO_noMTC: CeeTox H295R High-throughput Steroidogenesis Assay for Testosterone (TESTO), maximum tolerated concentration (MTC) filtered results only (AID 2283924; active = hit-call score of the fitted dose curve at least 0.9, where 1 is the maximum; inactive = score below 0.9); conditions: actives raise or lower the signal
Procedure, shortened: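 H295R cells prestimulated 48 h with 10 uM forskolin, then exposed 48 h to chemicals in 0.1% DMSO final. Testosterone in medium quantified by MTBE extraction and HPLC-MS/MS; bidirectional fit versus DMSO, concentrations […] filtered by MTT-based maximum tolerated concentration.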

THRA (gene 7067) = THRA (gene 7067) (UniProt P10827); assay: TOX21_TRA_COA_Agonist_Followup_ratio: Tox21 Thyroid Hormone Receptor alpha Agonism through Coactivator Recruitment Follow-Up Assay, Ratio (AID 2283948; active = hit-call score of the fitted dose curve at least 0.9, where 1 is the maximum; inactive = score below 0.9)
Chain of THRA (gene 7067) (P10827 whole entry, looked up, the tested form may be a part): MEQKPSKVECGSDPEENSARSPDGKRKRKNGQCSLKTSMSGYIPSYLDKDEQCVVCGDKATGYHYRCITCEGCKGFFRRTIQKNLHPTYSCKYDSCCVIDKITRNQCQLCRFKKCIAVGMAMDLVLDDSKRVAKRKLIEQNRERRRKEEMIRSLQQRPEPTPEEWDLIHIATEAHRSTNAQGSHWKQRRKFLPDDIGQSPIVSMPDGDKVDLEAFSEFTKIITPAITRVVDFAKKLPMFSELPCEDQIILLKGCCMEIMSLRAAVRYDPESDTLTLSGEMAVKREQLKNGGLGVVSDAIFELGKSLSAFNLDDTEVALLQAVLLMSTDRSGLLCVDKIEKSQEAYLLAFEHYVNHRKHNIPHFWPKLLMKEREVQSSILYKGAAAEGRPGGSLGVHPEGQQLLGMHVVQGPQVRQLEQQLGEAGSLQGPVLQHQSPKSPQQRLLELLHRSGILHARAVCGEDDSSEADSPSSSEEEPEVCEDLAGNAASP
Procedure, shortened: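 Cell-free TR-FRET: GST-tagged TRα LBD (2.5 nM) with 0.10% BSA and compound, then fluorescein-SRC-2 peptide (200 nM) and Tb-anti-GST antibody (2 nM). Readout 520:495 nm ratio (ex 340 nm), normalized to DMSO (0%) and T3 (100%).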

THRB (gene 7068) [14] = target: THRB (gene 7068) (UniProt P10828); assay: TOX21_TRB_BLA_Agonist_Followup_ratio: Tox21 Thyroid Hormone Receptor beta Agonism Beta-lactamase (BLA) Follow-Up Assay, Ratio (AID 2283954)
Chain of THRB (gene 7068) (P10828 whole entry, looked up, the tested form may be a part): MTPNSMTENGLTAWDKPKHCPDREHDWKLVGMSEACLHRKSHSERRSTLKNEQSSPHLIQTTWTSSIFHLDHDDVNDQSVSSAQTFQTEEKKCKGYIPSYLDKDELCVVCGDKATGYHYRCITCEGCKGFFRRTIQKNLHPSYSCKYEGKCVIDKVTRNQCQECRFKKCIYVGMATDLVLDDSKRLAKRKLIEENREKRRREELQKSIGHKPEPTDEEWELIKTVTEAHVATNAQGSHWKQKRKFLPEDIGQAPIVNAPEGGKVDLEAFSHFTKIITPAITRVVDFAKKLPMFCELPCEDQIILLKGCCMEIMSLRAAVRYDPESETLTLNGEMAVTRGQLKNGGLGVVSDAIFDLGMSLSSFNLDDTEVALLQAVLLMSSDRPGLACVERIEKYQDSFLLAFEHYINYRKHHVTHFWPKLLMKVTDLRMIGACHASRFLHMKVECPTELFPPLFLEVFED
Procedure, shortened: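 Human TRβ LBD–GAL4 DBD fusion in GeneBLAzer UAS-bla HEK293T cells; 11 concentrations in triplicate, 18 h at 37°C/5% CO2, T3 as agonist control. CCF4-AM substrate 2 h at room temperature; 460:530 nm ratio fitted for gain of signal versus DMSO.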

[15] = TOX21_TRB_BLA_Agonist_Followup_viability: Viability Assessment in the Tox21 Thyroid Hormone Receptor beta Agonism Beta-lactamase (BLA) Follow-Up Assay (AID 2283956)
Procedure, shortened: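 TRb-bla HEK293T cells (GAL4-DBD/human TRb LBD) in 2% charcoal-stripped FBS medium were exposed 18 h at 37C to 11 concentrations in triplicate. CellTiter-Glo ATP luminescence was read after 30 min at room temperature, with bidirectional fitting against DMSO.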

THRB (gene 7068) [16] = target: THRB (gene 7068) (UniProt P10828); assay: TOX21_TRB_COA_Agonist_Followup_ratio: Tox21 Thyroid Hormone Receptor beta Agonism through Coactivator Recruitment Follow-Up Assay, Ratio (AID 2283963; active = hit-call score of the fitted dose curve at least 0.9, where 1 is the maximum; inactive = score below 0.9)
Procedure, shortened: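 Signal is the 520/495 nm emission ratio (excitation 340 nm), scaled between DMSO-only wells as 0% and T3 wells as 100%. It reflects fluorescein-labeled SRC-2 peptide recruitment to GST-TRβ ligand-binding domain detected via terbium anti-GST antibody.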

[17] = TOX21_TR_RXR_BLA_Agonist_Followup_viability: Viability Assessment in the Tox21 Thyroid Hormone Receptor beta Retinoid X Receptor alpha (RXRa) Agonism Beta-lactamase (BLA) Follow-Up Assay (AID 2283970)
Procedure, shortened: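 Cells: HEK293T RXRa-UAS-bla, 2,500/well; medium phenol red-free DMEM + 2% charcoal-stripped FBS; 16h, 37C/5% CO2; qHTS concentration series. Read: CellTiter-Glo luminescence (ATP); bidirectional fit, DMSO = baseline.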

[18] = target: Retinoic acid receptor RXR-alpha (Homo sapiens) (UniProt P19793); assay: TOX21_TR_RXR_BLA_Agonist_Followup_ratio: Tox21 Thyroid Hormone Receptor beta Retinoid X Receptor alpha (RXRa) Agonism Beta-lactamase (BLA) Follow-Up Assay, Ratio (AID 2283968)
Chain of Retinoic acid receptor RXR-alpha (Homo sapiens) (P19793 whole entry, looked up): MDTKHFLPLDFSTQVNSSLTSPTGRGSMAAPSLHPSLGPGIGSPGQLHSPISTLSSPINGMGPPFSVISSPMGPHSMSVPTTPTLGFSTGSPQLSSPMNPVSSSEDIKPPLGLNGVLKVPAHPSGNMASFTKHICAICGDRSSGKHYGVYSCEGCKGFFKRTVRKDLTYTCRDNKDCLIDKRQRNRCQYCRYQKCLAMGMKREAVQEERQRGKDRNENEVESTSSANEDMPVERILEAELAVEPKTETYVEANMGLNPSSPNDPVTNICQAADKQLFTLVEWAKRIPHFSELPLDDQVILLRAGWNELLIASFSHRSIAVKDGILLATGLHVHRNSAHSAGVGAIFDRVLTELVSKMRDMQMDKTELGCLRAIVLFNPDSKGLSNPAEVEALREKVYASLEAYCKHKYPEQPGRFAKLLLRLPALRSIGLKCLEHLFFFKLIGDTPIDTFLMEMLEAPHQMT
Procedure, shortened: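 HEK293T RXRa-bla, qHTS; cpd 11-pt conc. in triplicate, 16 h 37C/5% CO2; CCF4-AM 2 h RT; ratio 460:530 nm; agonist direction vs DMSO; 9-cis retinoic acid as positive control.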

[19] = target: Thyroid hormone receptor alpha (Rattus norvegicus) + Thyroid hormone receptor beta (Rattus norvegicus) (UniProt P18113+P63059); assay: TOX21_TR_LUC_GH3_Agonist_Followup: Tox21 GH3 Thyroid Hormone Receptor Agonism Luciferase Follow-Up Assay (AID 2283939)
Chain of Thyroid hormone receptor alpha (Rattus norvegicus) + Thyroid hormone receptor beta (Rattus norvegicus) (P63059 whole entry, looked up): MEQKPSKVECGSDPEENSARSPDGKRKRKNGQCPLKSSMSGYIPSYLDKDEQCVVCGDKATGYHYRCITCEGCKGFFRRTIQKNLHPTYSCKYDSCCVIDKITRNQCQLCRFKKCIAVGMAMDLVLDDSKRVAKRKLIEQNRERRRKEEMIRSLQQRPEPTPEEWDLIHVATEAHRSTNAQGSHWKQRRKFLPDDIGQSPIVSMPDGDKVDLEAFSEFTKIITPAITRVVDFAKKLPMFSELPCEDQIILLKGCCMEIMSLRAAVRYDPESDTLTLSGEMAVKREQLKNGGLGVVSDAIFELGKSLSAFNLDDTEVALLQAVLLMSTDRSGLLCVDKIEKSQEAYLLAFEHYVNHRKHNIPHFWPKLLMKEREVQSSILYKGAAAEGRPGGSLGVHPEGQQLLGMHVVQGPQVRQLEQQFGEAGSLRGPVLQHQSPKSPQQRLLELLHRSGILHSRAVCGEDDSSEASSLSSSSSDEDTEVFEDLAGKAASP
Chain of Thyroid hormone receptor alpha (Rattus norvegicus) + Thyroid hormone receptor beta (Rattus norvegicus) (P18113 whole entry, looked up): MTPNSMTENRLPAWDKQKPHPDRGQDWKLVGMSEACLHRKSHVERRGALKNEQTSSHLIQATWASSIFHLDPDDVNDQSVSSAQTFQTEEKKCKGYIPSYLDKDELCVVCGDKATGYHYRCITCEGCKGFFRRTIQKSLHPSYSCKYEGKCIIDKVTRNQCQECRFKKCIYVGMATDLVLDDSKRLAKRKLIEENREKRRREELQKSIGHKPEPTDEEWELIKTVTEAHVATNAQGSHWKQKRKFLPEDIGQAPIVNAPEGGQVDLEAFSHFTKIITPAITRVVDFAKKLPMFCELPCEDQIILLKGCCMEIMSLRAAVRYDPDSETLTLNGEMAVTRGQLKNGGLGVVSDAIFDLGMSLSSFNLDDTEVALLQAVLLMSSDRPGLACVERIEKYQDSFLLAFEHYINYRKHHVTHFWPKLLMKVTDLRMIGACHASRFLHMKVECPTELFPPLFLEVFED
Procedure, shortened: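 Rat GH3 cells (1,500/well) in serum-free assay medium, treated with 15-point series, 92 uM to 5 nM final, for 24 h at 37C. Luciferase via ONE-Glo luminescence; gain of signal fitted against DMSO, T3 positive control.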

Measured: AC50

C[C@]12CC[C@H](O)CC1=CC[C@@H]1[C@@H]2CC[C@]2(C)C(=O)CC[C@@H]12
inactive: [1] | [2] | PGR (gene 5241) [3] | [4] | [5]

Clc1ccc(C2(Cn3cncn3)CC(Br)CO2)c(Cl)c1 (stereo not given)
active: PGR (gene 5241) [3] 46.1 µM
inactive: [1] | [2] | [4] | [5]

CC12CC1(C)C(=O)N(c1cc(Cl)cc(Cl)c1)C2=O (stereo not given)
inactive: PGR (gene 5241) [6] | [1] | PGR (gene 5241) [7] | PGR (gene 5241) [3] | [4] | [5]

c1cc[c]([Hg][c]2ccccc2)cc1
active: [8] 76.1 µM | [9] 2.26 µM | [11] 21.9 µM | [13] 67.9 µM
inactive: [10] | [12]

C[C@]12CCC(=O)C[C@@H]1CC[C@@H]1[C@@H]2CC[C@]2(C)[C@@H](O)CC[C@@H]12
inactive: [1] | [2] | [4] | [5]

CC(C)C1CCC(Cc2ccc(Cl)cc2)C1(O)Cn1cncn1 (stereo not given)
active: [1] 75.5 µM | PGR (gene 5241) [3] 22 µM
inactive: [2] | [4] | [5]

CC(C)(c1ccccc1)c1ccc(O)c(C(C)(C)c2ccccc2)c1
inactive: THRA (gene 7067) | THRB (gene 7068) [14] | [15] | THRB (gene 7068) [16] | [17]

C=C(C)C(=O)[O][Sn]([CH2]CCC)([CH2]CCC)[CH2]CCC
active: THRB (gene 7068) [14] 68.3 µM | [15] 7.08 µM | [18] 0.116 µM | [17] 15.1 µM
inactive: THRA (gene 7067) | THRB (gene 7068) [16]

NNC(=S)NN
inactive: [19] | THRA (gene 7067) | THRB (gene 7068) [16] | [18] | [17]

ClC(Cl)=C(Cl)C(Cl)=C(Cl)Cl
inactive: [8] | [9] | [11]
